Reference: the supplement of paper PMC8699584
Where “and” joins values, the source holds several entries; their conditions need not be identical. Equal values may be shown once. ± gives the standard deviation of the averaged measurements.

test system: Mv4-11; test: cell viability relative to DMSO control (bortezomib = 0%); higher = less growth inhibition; conditions: 10 nM; 72 h
How it was run: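 In duplicate runs, a library of 679 approved and investigational compounds in 384-well plates received acute myeloid leukemia cells at 1000 cells per well in 50 µL, with each compound at a single 10 nM dose for 72 h. CellTiter-Glo luminescence, read on an EnVision reader, served as the viability measure. Each plate was normalized by linear regression between DMSO-treated cells (100%) and positive-control-treated cells (0%).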

SMILES	cell viability
O=C(Nc1cccc(Nc2ncc(Br)c(NCCc3cnc[nH]3)n2)c1)N1CCCC1	81.16 ± 0.49%
CN(C)C/C=C/C(=O)Nc1ccc(C(=O)Nc2cccc(Nc3ncc(Cl)c(-c4c[nH]c5ccccc45)n3)c2)cc1	95.3 ± 1.1%
COc1ccc(COc2ccc(Cc3cnc(N)nc3N)cc2OC)cc1	123 ± 11%
CC(C)(C)n1nc(-c2cccc3ccccc23)c2c(N)ncnc21	110 ± 10%
CCN(CC)CCNC(=O)c1c(C)[nH]c(/C=C2\C(=O)Nc3ccc(F)cc32)c1C [Sunitinib]	117 ± 4.9%
COc1cc2ncnc(Nc3cccc(Cl)c3)c2cc1OC	108 ± 7.1%
COCCOc1cnc2ccn([C@H](C)c3nnc4c(F)cc(-c5cnn(C)c5)cn34)c(=O)c2c1	115 ± 1.6%
c1ccc(-c2[nH]ncc2-c2ccnc3ccccc23)nc1	111% and 113%
O=c1sn(-c2cccc3ccccc23)c(=O)n1Cc1ccccc1 [Tideglusib]	95.4 ± 20%
O=C(Nc1cccnc1)c1cc(-c2ccnc(F)c2)ccc1OCc1ccccc1	105 ± 2.3%
CC[C@@](C)(Nc1ccnc(-c2c[nH]c3ncccc23)n1)C(=O)NCC(F)(F)F [Decernotinib(VX-509)]	89.3 ± 6.1%
Nc1nccc(Oc2ccc3c(C(=O)Nc4cccc(C(F)(F)F)c4)cccc3c2)n1	117 ± 8.5%
O=C(Nc1ccc(-c2ccnc(Nc3ccc(N4CCOCC4)cc3)n2)cc1)C1CCCN1 (stereo not given)	95.7 ± 4.2%
Cc1cc(O)c2c(c1)C(=O)c1cc(O)cc(O)c1C2=O [Emodin]	99.1 ± 2.6%
CNC(=O)c1ccc(C)c(-n2c(C)cc(OCc3ccc(F)cc3F)c(Br)c2=O)c1	110 ± 1.8%
